Data reported in PubChem BioAssay.
Values without a mark were called inactive. How the calls were made is not given here.

Biological target: Pantothenate synthetase (Mycobacterium tuberculosis (strain ATCC 25618 / H37Rv)) (UniProt P9WIL5)
Assay: Coupled enzyme confirmation of inhibitors against recombinant Mtb PanC (AID 375);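 further: 0% = full reaction with vehicle and 100% = no enzyme background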
Conditions: coupled enzyme assay; at 10 µM, stronger effect = higher value

Sequence of Pantothenate synthetase (Mycobacterium tuberculosis (strain ATCC 25618 / H37Rv)) (P9WIL5 whole entry, looked up): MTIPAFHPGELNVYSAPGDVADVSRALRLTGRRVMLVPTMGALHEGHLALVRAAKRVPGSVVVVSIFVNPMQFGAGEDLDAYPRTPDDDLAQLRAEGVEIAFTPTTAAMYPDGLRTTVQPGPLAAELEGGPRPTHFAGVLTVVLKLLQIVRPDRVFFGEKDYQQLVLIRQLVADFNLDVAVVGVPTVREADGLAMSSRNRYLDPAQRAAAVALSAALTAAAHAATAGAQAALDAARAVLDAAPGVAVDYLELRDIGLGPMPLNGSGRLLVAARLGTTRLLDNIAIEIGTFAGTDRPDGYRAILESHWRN

SMILES | inhibition [%]
O=C(NCC1CCCO1)C1CCN(c2ccc(S(=O)(=O)N3CCCC3)cc2)CC1 (centres undefined) | 0
COc1ccc(C(=O)N(Cc2ccco2)C(C(=O)NC2CCCC2)c2ccc(O)cc2)cc1OC (centres undefined) | 0
COc1cccc(OC)c1C(=O)Nc1ccccc1N1CCCC1 | 2
CCCOC(=O)CSc1nc(N)c(C#N)c(CC)c1C#N | 8
Cc1cccc(-n2ncc3c(NCCCn4ccnc4)ncnc32)c1 | 4
Cc1nc(C)n(C(C)CC(=O)O)n1 (centres undefined) | 0
CCOC(=O)c1ccccc1NC(=O)c1c(O)c2ccccc2n(CC)c1=O | 0
O=C(CSc1nc(-c2ccc(F)cc2)cs1)N1CCOCC1 | 0
Cn1c(=O)cc(OCCCC(=O)N2CCCCC2)c2ccccc21 | 0
O=C(CN1CCN(C(=O)c2ccccc2)CC1)Nc1ncc(Br)cc1Br | 0
C[N+](C)(C)CCOP(=O)([O-])OC[C@H](O)CO | 1
Cc1ccc(Br)cc1S(=O)(=O)N1CCN(c2ccccc2)CC1 | 0
Cc1cccc(CC(=O)Nc2c3c(nn2-c2cccc(Cl)c2)CS(=O)C3)c1 (centres undefined) | 2
CCOC(=O)C1CCCN(C(=O)c2cc3c(C)nc4ccccc4c3o2)C1 (centres undefined) | 7
CCCCn1c(CN2CCN(c3ccccc3)CC2)nc2c1c(=O)n(C)c(=O)n2C | 0
COc1cc([C@@H]2c3cc4c(cc3[C@H](O)[C@H]3COC(=O)[C@H]23)OCO4)cc(OC)c1OC | 0
O=C(OCc1cc2ccccc2[nH]c1=O)c1ccco1 | 0
Cc1ccc2oc(=O)c3cnn(CC(=O)N4CCCc5ccccc54)c3c2c1 | 1
O=C(NCC1CCCO1)c1ccc(C(=O)NCC2CCCO2)cc1 (centres undefined) | 0
NS(=O)(=O)c1cc2c(cc1C(F)(F)F)NCNS2(=O)=O | 2

SMILES | inhibition [%]
COc1ccc(-c2nc(C#N)c(NCCCN(C)C)o2)cc1OC | 0
Clc1cccc(Cl)c1COc1ccncc1 | 0
NS(=O)(=O)c1ccc(NC(=O)CSc2nnc(Cc3cccs3)n2-c2ccccc2)cc1 | 1
CC(C)N(C(=O)N1CCC(c2nc(-c3ccncc3)no2)CC1)C(C)C | 0
Cc1nc2sc(C(c3cccs3)N3CC(C)CC(C)C3)c(O)n2n1 (centres undefined) | 0
CCn1cc(C(=O)NCCCOC)c(=O)c2cc(S(=O)(=O)N(C)C3CCCCC3)ccc21 | 2
CC(NC(=O)c1cn(C)c2ccc(S(=O)(=O)N3CCCC3)cc2c1=O)c1ccc2c(c1)OCCO2 (centres undefined) | 0
CCN(CC)CCNC(=O)c1ccc(N)cc1 | 0
CC(=O)O[C@H]1CSC[C@H]1NC(=O)c1ccccc1 | 0
Nc1nnc(-c2cn(-c3ccccc3)nc2-c2ccccc2)o1 | 0
CCn1cc(C2Nc3ccccc3C(=O)N2O)c(C)n1 (centres undefined) | 0
CC(C)c1ncc(C(O)c2cccc3ccccc23)n1C (centres undefined) | 0
O=C(COc1ccccc1)Nc1ccccc1N1CCN(c2ccccc2)CC1 | 2
O=C(CN1C(=O)CC(c2ccccc2)=Nc2ccccc21)NCc1ccco1 | 0
O=C(OCC(=O)c1ccccc1Br)c1ccccn1 | 3
COc1ccccc1-c1nnc(NC(=O)c2ccc(S(=O)(=O)N(C)Cc3ccccc3)cc2)o1 | 0
CC(=O)N(C)C1(c2nnnn2CCOC(=O)Nc2cccc3ccccc23)CCCC1 | 0
Cc1nc2ccc(CCO)cc2s1 | 0
Cc1ccc(NC(=O)c2ccco2)c(NC(=O)CN2C(=O)c3ccccc3C2=O)c1 | 7
